PubChem BioAssay (EPA / NIEHS)
Results filed as inconclusive are left out. Calls of active or inactive are those of the source. The calls were made as follows: active = hit-call score of the fitted dose curve at least 0.9, where 1 is the maximum; inconclusive = response in the unintended direction; inactive = score below 0.9.

How the values were obtained:
[1] = biological target: Cellular tumor antigen p53 (Homo sapiens) (UniProt P04637); assay: TOX21_p53_BLA_p3_ratio: Tox21 HCT-116 p53 Agonism Beta-lactamase Assay, Ratio, Phase 3 (AID 2283596)
Procedure, shortened: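 HCT116 p53-bla cells (4000/well) given compound in DMSO (217-fold dilution) after 5 h, incubated 16 h at 37C. CCF4-AM substrate 2 h at room temperature; 460/530 nm emission ratio, gain fitted against DMSO.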

[2] = TOX21_p53_BLA_p4_viability: Viability Assessment in the Tox21 HCT-116 p53 Agonism Beta-lactamase Assay, Phase 4 (AID 2283597);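 also: hits lower the luminescence signal meaning cytotoxicity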
Procedure, shortened: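 HCT116 p53-bla cells (4000/well) rested 5 h at 37C, then received compounds in DMSO (217-fold dilution) for 16 h at 37C, 5% CO2. CellTiter-Glo was added after the CCF4-AM read, and luminescence was read after 30 min at room temperature.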

[3] = TOX21_p53_BLA_p5_viability: Viability Assessment in the Tox21 HCT-116 p53 Agonism Beta-lactamase Assay, Phase 5 (AID 2283600)
Procedure, shortened: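 Cells were plated at 4000/well, rested 5 h at 37C, then given compounds in DMSO (217-fold dilution) for 16 h at 37C, 5% CO2. Following the CCF4-AM beta-lactamase read, CellTiter-Glo was added and luminescence was read after 30 min at room temperature.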

[4] = TOX21_p53_BLA_p3_viability: Viability Assessment in the Tox21 HCT-116 p53 Agonism Beta-lactamase Assay, Phase 3 (AID 2283593);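 also: cells exposed to compound for 16 h before reading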
Procedure, shortened: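 Cellular ATP was quantified by CellTiter-Glo luminescence, read after 30 min at room temperature. Beforehand, HCT116 cells (4000/well) received compound 5 h post-seeding, 217-fold diluted from DMSO, then incubated 16 h at 37C.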

[5] = biological target: Cellular tumor antigen p53 (Homo sapiens) (UniProt P04637); assay: TOX21_p53_BLA_p5_ratio: Tox21 HCT-116 p53 Agonism Beta-lactamase Assay, Ratio, Phase 5 (AID 2283599)
Procedure, shortened: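 Beta-lactamase reporter ratio (blue 460 nm over green 530 nm, 405 nm excitation) after 2 h CCF4-AM loading, in HCT-116 cells exposed 16 h at 37 C to compounds pinned at 217-fold dilution. Increases relative to DMSO baseline scored.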

[6] = biological target: Cellular tumor antigen p53 (Homo sapiens) (UniProt P04637); assay: TOX21_p53_BLA_p4_ratio: Tox21 HCT-116 p53 Agonism Beta-lactamase Assay, Ratio, Phase 4 (AID 2283601)
Procedure, shortened: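 Signal is the blue/green (460nm/530nm) ratio of cleaved versus uncleaved CCF4-AM substrate, read after 2 h substrate loading. Cells were HCT116 carrying the p53-responsive beta-lactamase reporter, dosed 16 h at 37C, 5% CO2; CellTiter-Glo measured in parallel.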

[7] = Tanguay_ZF_120hpf_YSE_legacy: (Legacy) Oregon State University Tanguay Lab 120 Hour Post-fertilization zebrafish Assay for Yolk Sac Edema (AID 2283634);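 as to AC50: actives raise the incidence of yolk sac edema above the DMSO baseline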
Procedure, shortened: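 Tropical 5D wild-type embryos, dechorionated with pronase at 4 hpf, were exposed singly from 6 hpf to 120 hpf under static, sealed, dark conditions at 28C with 0.64% DMSO final. Yolk sac edema was scored present/absent by brightfield microscopy.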

[8] = Tanguay_ZF_120hpf_AXIS_legacy: (Legacy) Oregon State University Tanguay Lab 120 Hour Post-fertilization zebrafish Assay for Body Axis Malformation (AID 2283635);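 as to AC50: potency for an increased fraction of larvae scored with body axis malformation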
Procedure, shortened: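 Tropical 5D wild-type zebrafish embryos, dechorionated with pronase at 4 hpf, were placed singly in wells at 6 hpf and exposed statically to test chemical (0.64% DMSO final) at 28C until 120 hpf, then scored by brightfield for body axis defects.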

[9] = Tanguay_ZF_120hpf_EYE_legacy: (Legacy) Oregon State University Tanguay Lab 120 Hour Post-fertilization zebrafish Assay for Eye Malformation (AID 2283636)
Procedure, shortened: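 Read-out is binary presence or absence of eye malformation, scored by brightfield microscopy at 120 hpf. Single larvae were exposed from 6 hpf in embryo medium containing 0.64% DMSO, with DMSO as baseline.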

[10] = Tanguay_ZF_120hpf_SNOU_legacy: (Legacy) Oregon State University Tanguay Lab 120 Hour Post-fertilization zebrafish Assay for Snout Malformation (AID 2283637)
Procedure, shortened: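 Snout malformation read as a yes/no call on brightfield images of 120 hpf larvae (Tropical 5D strain). Static exposure began at 6 hpf on dechorionated embryos in 0.64% DMSO, with gain of signal analysed versus DMSO controls.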

[11] = Tanguay_ZF_120hpf_JAW_legacy: (Legacy) Oregon State University Tanguay Lab 120 Hour Post-fertilization zebrafish Assay for Jaw Malformation (AID 2283638)
Procedure, shortened: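 Tropical 5D wild-type embryos, dechorionated with pronase at 4 hpf, were placed singly per well at 6 hpf and statically exposed at 28C until 120 hpf (0.64% DMSO final). Jaw malformation scored as present/absent by brightfield microscopy at 120 hpf, analyzed relative to DMSO.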

[12] = Tanguay_ZF_120hpf_OTIC_legacy: (Legacy) Oregon State University Tanguay Lab 120 Hour Post-fertilization zebrafish Assay for Otic Vesicle Malformation (AID 2283639)
Procedure, shortened: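 Tropical 5D wild-type zebrafish embryos were exposed statically in sealed, foil-covered plates at 28C until 120 hpf, with 0.64% (vol/vol) DMSO final. Otic vesicle malformation was scored present/absent by brightfield microscopy, with DMSO as baseline.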

[13] = Tanguay_ZF_120hpf_PE_legacy: (Legacy) Oregon State University Tanguay Lab 120 Hour Post-fertilization zebrafish Assay for Pericardial Edema (AID 2283640);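 as to AC50: potency for increased incidence of pericardial edema versus DMSO baseline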
Procedure, shortened: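 Tropical 5D wild-type zebrafish embryos were exposed statically to 120 hpf at 28C, sealed and foil-covered, in 0.64% DMSO final. Pericardial edema was scored present/absent by brightfield microscopy; dead embryos were not scored.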

[14] = Tanguay_ZF_120hpf_BRAI_legacy: (Legacy) Oregon State University Tanguay Lab 120 Hour Post-fertilization zebrafish Assay for Brain Malformation (AID 2283641)
Procedure, shortened: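 Tropical 5D wild-type zebrafish embryos were exposed statically in sealed, foil-covered plates at 28C until 120 hpf, with 0.64% (vol/vol) final DMSO. Brain malformation was scored present/absent by brightfield microscopy, relative to DMSO baseline.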

[15] = Tanguay_ZF_120hpf_SOMI_legacy: (Legacy) Oregon State University Tanguay Lab 120 Hour Post-fertilization zebrafish Assay for Somite Malformation (AID 2283647)
Procedure, shortened: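 Tropical 5D wild-type zebrafish embryos, dechorionated with pronase at 4 hpf, were placed singly at 6 hpf and statically exposed until 120 hpf at 28C in 0.64% DMSO. Somite malformation was scored present/absent by brightfield microscopy versus DMSO.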

[16] = Tanguay_ZF_120hpf_CFIN_legacy: (Legacy) Oregon State University Tanguay Lab 120 Hour Post-fertilization zebrafish Assay for Caudal Fin Malformation (AID 2283649)
Procedure, shortened: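 Tropical 5D wild-type embryos, dechorionated with pronase at 4 hpf, were placed singly in wells at 6 hpf and statically exposed to compound at 28C until 120 hpf (0.64% DMSO). Caudal fin malformation was scored present/absent by brightfield microscopy.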

[17] = Tanguay_ZF_120hpf_PIG_legacy: (Legacy) Oregon State University Tanguay Lab 120 Hour Post-fertilization zebrafish Assay for Pigmentation Malformation (AID 2283650)
Procedure, shortened: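 Pronase dechorionation at 4 hpf; embryos plated at 6 hpf, one per well; static exposure, sealed and foil-covered, 28C, to 120 hpf; pigmentation read by brightfield, binary; DMSO 0.64% baseline, 5uM trimethyltin chloride positive control.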

[18] = Tanguay_ZF_120hpf_CIRC_legacy: (Legacy) Oregon State University Tanguay Lab 120 Hour Post-fertilization zebrafish Assay for Circulatory Malformation (AID 2283651)
Procedure, shortened: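 Tropical 5D wild-type embryos, dechorionated with pronase at 4 hpf, were placed singly in wells at 6 hpf and exposed statically at 28C to 120 hpf (0.64% DMSO final). Circulatory malformation was scored present/absent by brightfield microscopy.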

[19] = biological target: Cellular tumor antigen p53 (Homo sapiens) (UniProt P04637); assay: TOX21_p53_BLA_p2_ratio: Tox21 HCT-116 p53 Agonism Beta-lactamase Assay, Ratio, Phase 2 (AID 2283592)
Procedure, shortened: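 HCT116 cells carrying a p53-responsive beta-lactamase reporter were plated, incubated 5 h at 37C, then dosed with compounds in DMSO (217-fold dilution) for 16 h. CCF4-AM substrate was added for 2 h at room temperature; the 460/530 nm emission ratio gave gain-of-signal activity relative to DMSO.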

Measured: AC50

Cellular tumor antigen p53 (Homo sapiens), sequence (P04637 whole entry, looked up): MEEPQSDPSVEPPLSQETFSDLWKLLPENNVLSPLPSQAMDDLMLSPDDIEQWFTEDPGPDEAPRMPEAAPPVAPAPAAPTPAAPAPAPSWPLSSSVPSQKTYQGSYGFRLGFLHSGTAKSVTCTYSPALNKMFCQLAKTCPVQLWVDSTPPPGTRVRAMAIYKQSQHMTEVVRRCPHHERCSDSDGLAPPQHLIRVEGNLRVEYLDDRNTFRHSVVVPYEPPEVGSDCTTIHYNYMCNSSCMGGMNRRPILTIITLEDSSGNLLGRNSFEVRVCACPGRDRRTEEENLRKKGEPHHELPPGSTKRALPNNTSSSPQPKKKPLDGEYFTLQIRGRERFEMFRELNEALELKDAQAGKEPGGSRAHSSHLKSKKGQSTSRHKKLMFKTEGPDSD

C=CC(=O)NC(C)(C)CC(C)=O
inactive: [1] | [2] | [3]

O=S1(=O)OC(c2cc(Br)c(O)c(Br)c2)(c2cc(Br)c(O)c(Br)c2)c2ccccc21
inactive: [5] | [3] | [6]
active: [4] 8.86 µM | [2] 52.4 µM

O=C(N[C@H]1CN2CCC1CC2)c1ccc2c(c1)OCCO2
inactive: [7] | [8] | [9] | [10] | [11] | [12] | [13] | [14] | [15] | [16] | [17] | [18]

O=C(O)COc1ccc(Cl)cc1
inactive: [4] | [1] | [2] | [5]

Clc1cccc(Cl)c1
inactive: [7] | [8] | [9] | [10] | [11] | [12] | [13] | [15] | [18]

O=C(O)C1(c2ccc3c(c2)OC[C@H](Cc2ccc(-c4ccccc4)cc2)[C@H]3O)CCCC1
inactive: [7] | [8] | [9] | [10] | [12] | [13] | [14] | [15] | [17] | [18]

COc1ccc(N)cc1
inactive: [2] | [5] | [3] | [6]

C#CCOC(=O)/C=C(C)/C=C/CC(C)CCCC(C)C (stereo not drawn)
inactive: [4] | [2]

CC(C)(c1ccccc1)c1cc(-n2nc3ccccc3n2)c(O)c(C(C)(C)c2ccccc2)c1
inactive: [19] | [2] | [5] | [6]

O=C1c2ccccc2C(=O)C1C(=O)C(c1ccccc1)c1ccc(Cl)cc1 (stereo not drawn)
inactive: [1] | [5] | [3] | [6]
active: [4] 15.9 µM | [2] 37.3 µM

C#CCO
inactive: [19] | [6]

Oc1cc(Cl)c(Cl)cc1Cl
inactive: [7] | [8] | [9] | [10] | [11] | [12] | [13] | [14] | [15] | [16] | [17] | [18]

Nc1nc(=S)[nH][nH]1
inactive: [19] | [5] | [3]

CC(=Cc1ccccc1)[N+](=O)[O-]
inactive: [4] | [5] | [3] | [6]

Cc1c([N+](=O)[O-])c(C)c([N+](=O)[O-])c(C(C)(C)C)c1[N+](=O)[O-]
active: [2] 42.5 µM
inactive: [5] | [3] | [6]

CCCSP(=S)(OCC)Oc1ccc(SC)cc1 (stereo not drawn)
inactive: [2] | [5] | [6]

N#Cc1cccnc1
inactive: [7] | [8] | [9] | [10] | [11] | [12] | [13] | [14] | [15] | [16] | [17] | [18]

CN(C)C(=S)S
active: [7] 8.26 µM | [8] 0.946 µM | [13] 3.42 µM
inactive: [9] | [10] | [11] | [14] | [15] | [17] | [18]

Cc1cc(Cl)ccc1OC(C)C(=O)O (stereo not drawn)
inactive: [4] | [2] | [5] | [3] | [6]

CC(C)O.CC(C)O.OCCN(CCO)CCO.OCCN(CCO)CCO.[Ti]
inactive: [8] | [10] | [11] | [12] | [13] | [14] | [15] | [17] | [18]

O=C(CCl)NCO
inactive: [19] | [2] | [5] | [6]

CCCCN(CCCCO)N=O
inactive: [4] | [2] | [3]

CC(C)=CC1C(C(=O)OCc2cccc(Oc3ccccc3)c2)C1(C)C (stereo not drawn)
inactive: [4] | [1] | [2] | [3] | [6]

O=[N+]([O-])c1cc([As](=O)(O)O)ccc1O
inactive: [4] | [1] | [5] | [3] | [6]

CCCCS(=O)(=O)Cl
inactive: [1] | [2] | [3]

Clc1cccc(Cl)c1Cl
inactive: [7] | [8] | [9] | [10] | [11] | [12] | [13] | [14] | [15] | [16] | [17] | [18]

OCCN(CCO)CCO
inactive: [7] | [8] | [9] | [10] | [11] | [12] | [13] | [14] | [15] | [16] | [17] | [18]

CC(C)(C)c1ccccc1O
inactive: [7] | [8] | [9] | [10] | [11] | [12] | [13] | [14] | [15] | [16] | [17] | [18]

COc1ccccc1N
inactive: [7] | [8] | [9] | [10] | [11] | [14] | [17] | [18]

Nc1nc(N)nc(Cl)n1
inactive: [19] | [3] | [6]

CCCCCCCCCCCCc1cccc(S(=O)(=O)O)c1
inactive: [7] | [8] | [9] | [11] | [12] | [13] | [14] | [15] | [18]

Oc1c(Cl)cc(Cl)cc1Cl
inactive: [7] | [8] | [9] | [10] | [11] | [12] | [13] | [15] | [16] | [17] | [18]

CN(C)[C@@H]1C(=O)C(C(N)=O)=C(O)[C@@]2(O)C(=O)C3=C(O)c4c(O)ccc(Cl)c4[C@@](C)(O)[C@H]3C[C@@H]12
inactive: [2] | [5] | [3]
